Out of some 190,000 compounds screened, about 4,000 (2.1%) were called active. Rule as the data show it: active = inhibition above about 58%; inactive = the rest, inconclusive results apart; tested in S. cerevisiae. Many of the other results were omitted from the sample, so actives are more common in it than they were.
Test: growth inhibition of WT strain, primary screen, mitochondrial fusion inhibitor project, WT and mutant strains, chemical genetic (AID 1362)
Conditions: mitochondrial fusion phenotypic screen, at 10 µM
[1] = WT strain, growth inhibition, stronger effect = higher value

| Structure (SMILES) | inhibition [1] | inhibition (mutant strain inhibition) [%] |
| --- | --- | --- |
| COc1cc(NC(=S)NCc2ccc(S(N)(=O)=O)cc2)cc(OC)c1 | -1.93% (inactive) | 4.18 |
| CC(=O)Nc1ccc(CN2CCN(Cc3ccc(F)c(F)c3)C(CCO)C2)cc1 (stereo unspecified) | 1.99% (inactive) | 5.61 |
| Cc1cccc(N2CCN(C(=O)c3ccccc3NC(=O)C3CCCCC3C(=O)O)CC2)c1 (stereo unspecified) | -3.08% (inactive) | -3.64 |
| Cc1ccc(-n2[nH]c(C)c(/C=N/N3C(=O)c4cccc5cccc(c45)C3=O)c2=O)cc1 | 13.3% (inactive) | 13 |
| O=C(Nc1ccc(F)cc1)N1CCCC(c2nc3c(nnn3Cc3ccccc3Cl)c(=O)[nH]2)C1 (stereo unspecified) | -0.5% (inactive) | 17.4 |
| Cc1cc(C)n2nc(SCC(=O)NC(=O)NCc3ccco3)nc2n1 | 8.54% (inactive) | 10.4 |
| O=C(C1CCN(C2CCN(Cc3cccc4c3OCO4)CC2)CC1)N1CCOCC1 | 5.02% (inactive) | 2.36 |
| CSc1ccc(/C=N/N2CCN(Cc3ccccc3Cl)CC2)cc1 | 43.5% (inactive) | 23.8 |
| Cc1ccc(-n2cc(CN(C)Cc3nccn3C)c(-c3cccc(C)c3)n2)cc1 | 78.8% (active) | 64.6 |
| CC(=O)NC(NC(=S)Nc1c(C)n(C)n(-c2ccccc2)c1=O)C(Cl)(Cl)Cl (stereo unspecified) | 15.8% (inactive) | 0.58 |
| O=C(CN1C(=O)/C(=C\c2ccc(C(F)(F)F)cc2)Sc2ccccc21)NCc1ccco1 | 49% (inactive) | 3.15 |
| Cc1ccc(S(=O)(=O)N(C)C)cc1NC(=O)COC(=O)C1COc2ccccc2O1 (stereo unspecified) | -0.23% (inactive) | -14.6 |
| c1ccc(CC2CCN(c3nc4ccccc4n4cnnc34)CC2)cc1 | 55.9% (inactive) | 25.1 |
| O=C(/C=C/c1ccccc1)N/C(=C/c1ccccc1)C(=O)Nc1ccccc1O | -8.09% (inactive) | -0.03 |
| Cc1ccc(-n2nc3c(c2NC(=O)c2ccc4c(c2)OCO4)CSC3)c(C)c1 | 84% (active) | 3.65 |
| Cc1cc(-c2nnc(CCC(=O)NC(c3ccccc3)c3ccccc3)o2)no1 | 7.01% (inactive) | 6.86 |
| COc1cccc(/C=N/NC(=O)c2cccc([N+](=O)[O-])c2)c1OS(=O)(=O)c1ccc(C)cc1 | -5.41% (inactive) | -3.16 |
| CC(=O)n1cc([C@@H]2C=C(C(=O)N3CCN(Cc4ccc5c(c4)OCO5)CC3)O[C@H](OCc3ccc(CO)cc3)C2)c2ccccc21 | 1.15% (inactive) | 3.61 |
| CC(C)c1ccc2c(c1)c(SC(C)(C)C)c(CC(C)(C)C(=O)O)n2Cc1ccc(Cl)cc1 | 70.4% (active) | 23.5 |
| CCc1ccc2c(c1)C(c1ccc([N+](=O)[O-])cc1)=NNC(c1ccccc1)=N2 | -6.57% (inactive) | 12 |
| O=C(c1cc(Cl)cc(Cl)c1)N1CCC(=O)N(C(COCc2ccccc2)Cc2ccccc2)CC1 (stereo unspecified) | 71.4% (active) | 11.6 |

| Structure (SMILES) | inhibition [1] | inhibition (mutant strain inhibition) [%] |
| --- | --- | --- |
| COCCNc1nc2nonc2nc1N1CCCC1c1nccs1 (stereo unspecified) | 17.4% (inactive) | 12.6 |
| O=[N+]([O-])c1ccccc1N/N=C1\CCc2ccccc21 | -0.84% (inactive) | 3.81 |
| Fc1cccc(Cl)c1CSc1ccc(-c2ccco2)nn1 | 75.3% (active) | 67.7 |
| O=C(Nc1ccccc1)/C(=C/c1ccc([N+](=O)[O-])cc1)NC(=O)c1ccccc1 | -0.76% (inactive) | -8.51 |
| COc1cc(CNc2ncn[nH]2)ccc1OCc1ccccc1C | -10% (inactive) | 6.17 |
| O=C(CC(O)(C(F)(F)F)C(F)(F)F)Nc1ccc(Cl)c(Cl)c1 | 84.6% (inactive) | 85.2 |
| CC(C)Cn1c(CN(Cc2ccccc2)Cc2ccccc2)nc2c1c(=O)n(C)c(=O)n2C | 85.5% (active) | 23.3 |
| COCCN(CCOC)S(=O)(=O)c1ccc(/C(O)=C(\C#N)c2nc3ccccc3[nH]2)cc1 | -0.78% (inactive) | -1.8 |
| CCCCc1cc2c(s1)CCCC/C2=N/O | 63.2% (active) | 6.26 |
| Cc1cc(=O)oc(C)c1C(=O)NCc1ccc(F)cc1 | -0.25% (inactive) | 16.4 |
| O=c1c2ccccc2nc2n1C1(CCCCC1)Cc1ccccc1-2 | 61.2% (active) | 9.31 |
| CCc1cc(CNC(=O)CC2C(=O)NCCN2CC2CCCCC2)on1 (stereo unspecified) | 8.17% (inactive) | -2.22 |
| CCC(C)(C)n1nnnc1C(c1cccs1)N1CCN(Cc2ccccc2)CC1 (stereo unspecified) | 10.3% (inactive) | 21.9 |
| N=C(N)SCc1cccc2ccccc12 | 41% (inactive) | 10.9 |
| CCCOc1ccc(C(=O)NCCc2ccccc2)cc1 | -6.25% (inactive) | -16.2 |
| O=S1(=O)CCC(NC(=S)SCc2ccccc2Br)C1 (stereo unspecified) | -2.13% (inactive) | 13.4 |
| FC(F)(F)c1cc(-c2ccco2)nc(NCc2ccc(Cl)cc2)n1 | 76.9% (active) | 17.2 |
| Cc1ccc(NCc2n[nH]c(=S)n2-c2ccccc2)cc1Cl | -7.14% (inactive) | 3.54 |
| CCCn1c(C(O)c2ccc(OCC)cc2)nc2ccccc21 (stereo unspecified) | 16.9% (inactive) | 18.6 |
| CC(=O)NCC(=O)N(Cc1ccco1)C1(C(=O)NC2CCCC2)CCCCC1 | -0.52% (inactive) | 10.2 |
| O=C(N/N=C/c1ccc([N+](=O)[O-])cc1)C(=O)N1CCCC1 | 11.1% (inactive) | 10.6 |

| Structure (SMILES) | inhibition [1] | inhibition (mutant strain inhibition) [%] |
| --- | --- | --- |
| Brc1ccc(CSc2ccc(-c3ccco3)nn2)cc1 | 12.2% (inactive) | -1.7 |
| COc1ccccc1N1CCN(/N=C\C(Br)=C\c2ccccc2)CC1 | 15.4% (inactive) | 14.3 |
| Cc1nn(CCOc2ccc(Br)cc2)c(C)c1[N+](=O)[O-] | 3.38% (inactive) | -3.33 |
| CCOC(=O)Cc1csc(NC(=O)CSc2nc(C)cc(=O)[nH]2)n1 | 15.9% (inactive) | 18.4 |
| COc1ccc(CCc2nnc(CCC(=O)NCc3cnn(-c4ccccc4C)c3)o2)cc1 | 12.2% (inactive) | 7.75 |
| CCN1CCN(c2ccc(NC(=O)c3cnccn3)cc2)CC1 | 4.84% (inactive) | 4.5 |
| O=C(CCN1c2ccccc2Sc2ccccc21)Nc1ccccc1 | 69.8% (active) | 43.4 |
| C/C(=C\c1ccco1)CN1CCC(N2CCC(C(=O)N3CCOCC3)CC2)CC1 | -2.61% (inactive) | 2.35 |
| CCC1(C)Cc2c(sc3nc(SC)nc(N)c23)CO1 (stereo unspecified) | -20.9% (inactive) | -10.7 |
| CCc1[nH]nc(C(=O)N2CCCC(CNS(=O)(=O)c3cccs3)C2)c1C (stereo unspecified) | -19% (inactive) | 4.29 |
| O=C(Nc1ccccc1C(=O)O)c1cc(S(=O)(=O)N2CCCCC2)cs1 | 1.49% (inactive) | -6 |
| S=c1[nH]nc(-c2ccccc2)n1/N=C/c1c[nH]c2ccccc12 | 1.16% (inactive) | 0 |
| CC(C)(C)NC(=O)CN1CCC(NC(=O)C23CC4CC(CC(C4)C2)C3)CC1 | -5.35% (inactive) | -4.48 |
| O=S(=O)(NCCOc1cccc2cccnc12)c1ccc(F)cc1 | 0.13% (inactive) | 5.48 |
| C=CCNC(=S)NNC(=O)COc1c(Cl)cc(Cl)cc1Cl | 67.1% (active) | 29.7 |
| O=C(c1ccc(CSc2ccccc2)cc1)N1CCCCCC1 | 38.9% (inactive) | 19.1 |
| Cc1ccccc1CC1(CO)CCCN(Cc2ccc3c(c2)OCCO3)C1 (stereo unspecified) | -4.77% (inactive) | 1.77 |
| Cc1ccc2nc(C)cc(N/N=C/c3ccc(F)cc3)c2c1 | 6.16% (inactive) | 21 |
| O=[N+]([O-])c1ccc(F)cc1Oc1nc(-c2cccnc2)nc2ccccc12 | 2.1% (inactive) | 3.69 |
| C=CCn1c(SCc2nnc(-c3ccccc3)o2)nnc1C(O)c1ccccc1 (stereo unspecified) | -11.7% (inactive) | -5.65 |
| O=C(c1ccco1)N1CCN(C(=O)C2c3ccccc3Oc3ccccc32)CC1 | 71.1% (active) | 6.75 |

| Structure (SMILES) | inhibition [1] | inhibition (mutant strain inhibition) [%] |
| --- | --- | --- |
| COc1cccc(C2c3[nH]c4ccccc4c3CCN2Cc2cccc(C)n2)c1 (stereo unspecified) | 40.2% (inactive) | 33.8 |
| O=c1cc(CSc2ccc(Cl)cc2)nc(N2CCOCC2)[nH]1 | 10.4% (inactive) | -7.43 |
| Cc1nc2sc(C(=O)c3ccccc3)c(N)c2c2c1CCCC2 | 66.8% (active) | 35.7 |
| Cc1ccccc1NC(=O)NC1(C(=O)N2CCCC2)CCCCC1 | -9.64% (inactive) | 7.72 |
| CCN(CC)CC(=O)Nc1sc2c(c1C(=O)c1ccccc1C)CCC2 | 56.7% (inactive) | 9.28 |
| O=C(/C=C/c1ccc(Cl)cc1)N1CCN(c2ccccc2[N+](=O)[O-])CC1 | 65.4% (active) | 39.2 |
| COCCNC(=O)CCCn1c(=O)c2ccccc2n(Cc2cccc([N+](=O)[O-])c2)c1=O | 5.52% (inactive) | 6.42 |
| CC(=O)NC(Cc1ccc(F)c(F)c1)C(=O)NC1CCN(c2nnnn2-c2ccccc2)CC1 (stereo unspecified) | -2.05% (inactive) | 7.21 |
| Cc1nnc(CN(C)Cc2cn[nH]c2-c2ccc(-c3ccccc3)cc2)o1 | 6.53% (inactive) | -1.49 |
| Cc1c(C(=O)N2CCCc3ccccc32)sc2nc(-c3ccccc3)cn12 | 9.55% (inactive) | 9.04 |
| Cc1cc(-c2csc(N)n2)c(C)n1Cc1ccccc1 | 12% (inactive) | 5.79 |
| CC(=O)NC1C(Oc2ccc(C=O)cc2)OC(COC(C)=O)C(OC(C)=O)C1OC(C)=O (stereo unspecified) | -6.93% (inactive) | -11.4 |
| CC(=O)Oc1ccccc1C1=NN(C(C)=O)C(c2ccccc2)C1 (stereo unspecified) | -8.11% (inactive) | 7.28 |
| O=C(CS(=O)(=O)Cc1ccccc1)Nc1cccnc1 | 90.1% (active) | 19.3 |
| Cc1nnc(SCC(=O)N2CCc3ccccc3C2)s1 | 3.58% (inactive) | -9.75 |
| Cc1ccc(S(=O)(=O)N(C)CC(=O)OCC(=O)N2CC(=O)Nc3ccccc32)cc1 | -2.48% (inactive) | -6.41 |
| COc1ccc(-c2ccc(CCC(=O)O)n2-c2ccc(O)cc2)cc1 | -12.3% (inactive) | -2.11 |
| O=C(CN1CCCCCC1)NCCN1C(=O)S/C(=C\c2ccccc2Cl)C1=O | 2.91% (inactive) | -4.16 |
| O=C(N/N=C/c1ccccn1)c1ccc(S(=O)(=O)N2CCCCCC2)cc1 | 2.23% (inactive) | 0.85 |
| Oc1c(CN2CCN(c3ccc(F)cc3)CC2)cc(Cl)c2cccnc12 | -1.47% (inactive) | -25 |

— PubChem BioAssay AID1362 (SRMLSC, 2008)
